# Records with an inconclusive call do not appear. Entries that show only a call come without a potency. Calls of active or inactive are those of the source. Calls come from the whole dose curve; as a rule, active = well fitted activation curve with a large enough effect in the repeat runs; inconclusive = weak or mixed curves; inactive = flat fitted curve, though single readings scatter.
# Assay: A CellTox Green Cytotoxicity Assay to monitor cytotoxicity in HepG2 cells - 32 hour (AID 1224883); note: nearly all actives have a fitted effect of over 50% in size; note: potency is the fitted concentration of half-maximal effect
# Conditions: CellTox Green fluorescence; series mostly up to 76.8 µM
# In short: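 Nonlytic assay: viable cells exclude the dye, so fluorescence scales with cell death. HepG2 at 600 cells/well, compounds added after 5 h, signal read across 40 h.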
row,SMILES,Potency
1,CCCCCCCC[Si](OCC)(OCC)OCC,inactive
2,CCC(C)(CCC(C)C)C(=O)[O-].CCC(C)(CCC(C)C)C(=O)[O-].[Zn+2] (stereo unspecified),inactive
3,O=C(COCCOCCOCC(=O)Nc1c(I)cc(I)c(C(=O)O)c1I)Nc1c(I)cc(I)c(C(=O)O)c1I,inactive
4,CN=C(NC#N)NCCSCc1csc(N=C(N)N)n1,inactive
5,CCC(C)N (stereo unspecified),inactive
6,CCOc1ccc(NC(=O)OC(C)C)cc1OCC,inactive
7,CCCC(C)CC (stereo unspecified),inactive
8,Cc1ncc([N+](=O)[O-])n1CC(O)CCl (stereo unspecified),inactive
9,Cc1nc2ccccc2c(=O)o1,inactive
10,O=C1c2ccccc2-c2ccccc21,inactive
11,C/C=C(\C)C(=O)OCC/C=C\CC,inactive
12,CN(C1CCCCC1)S(=O)(=O)c1ccccc1N,inactive
13,Cc1ccc2c(c1)c1c3n2CCNC3CCC1 (stereo unspecified),inactive
14,Cc1ccc(S(=O)(=O)NC(=O)NC2CCCCCCC2)cc1,inactive
15,NCCc1ccn[nH]1,inactive
16,COCC(=O)Nc1c(I)c(C(=O)NCC(O)CO)c(I)c(C(=O)N(C)CC(O)CO)c1I (stereo unspecified),inactive
17,CC(=O)OCCCc1ccccc1,inactive
18,O=S1(=O)CCCC1,inactive

row,SMILES,Potency
1,CCCOC(=O)CCCCC(=O)OCCC,inactive
2,CC(CC(=O)O)CC(C)(C)C (stereo unspecified),inactive
3,CC(C)(C)NCCO,inactive
4,c1ccc(CNc2ncnc3nc[nH]c23)cc1,inactive
5,O=C(O)C(=O)Nc1cccc(-c2nn[nH]n2)c1,inactive
6,CC(=O)OC(C)c1ccccc1 (stereo unspecified),inactive
7,CCOC(=O)C(=O)c1csc(NC=O)n1,inactive
8,O=P(O)(O)OCC(O)CO (stereo unspecified),inactive
9,CCCCCCCCCCCCCCCC(=O)NCCO,9.52 µM (active)
10,CC(C)(CO)[C@@H](O)C(=O)NCCCO,inactive
11,COc1cccc2sc(N)nc12,inactive
12,OC[C@@H](O)[C@H](O)[C@@H](O)[C@@H](O)CO,inactive
13,CCCCCCCCCCCCCCCCCCN(C)C,inactive
14,NS(=O)(=O)c1ccccc1OC(F)(F)F,inactive
15,Nc1cc(Cl)cc(S(=O)(=O)O)c1O,inactive
16,C=CC(C)(O)CC/C=C(\C)CC (stereo unspecified),inactive
17,CCOC(=O)CC(CC(=O)OCC)(OC(C)=O)C(=O)OCC,inactive

# Assay: A CellTox Green Cytotoxicity Assay to monitor cytotoxicity in HEK293 cells - 8 hour (AID 1224884); note: nearly all actives have a fitted effect of over 35% in size
# Conditions: CellTox Green fluorescence; series mostly up to 76.8 µM
# In short: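 Seeding of HEK293 cells together with cytotoxicity dye preceded a 5 h incubation at 37 C/5% CO2. Test compounds in DMSO were then added and fluorescence monitored across 40 h.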
row,SMILES,Potency
1,CCCCCCCC[Si](OCC)(OCC)OCC,inactive
2,CCC(C)(CCC(C)C)C(=O)[O-].CCC(C)(CCC(C)C)C(=O)[O-].[Zn+2] (stereo unspecified),inactive
3,O=C(COCCOCCOCC(=O)Nc1c(I)cc(I)c(C(=O)O)c1I)Nc1c(I)cc(I)c(C(=O)O)c1I,inactive
4,CN=C(NC#N)NCCSCc1csc(N=C(N)N)n1,inactive
5,CCC(C)N (stereo unspecified),inactive
6,CCCC(C)CC (stereo unspecified),inactive
7,Cc1ncc([N+](=O)[O-])n1CC(O)CCl (stereo unspecified),inactive
8,O=C1c2ccccc2-c2ccccc21,inactive
9,C/C=C(\C)C(=O)OCC/C=C\CC,inactive
10,Cc1ccc2c(c1)c1c3n2CCNC3CCC1 (stereo unspecified),inactive
11,Cc1ccc(S(=O)(=O)NC(=O)NC2CCCCCCC2)cc1,inactive
12,NCCc1ccn[nH]1,inactive
13,CCCCC(CC)CNC(=O)CC(C)OC(=O)CCC(=O)O (stereo unspecified),inactive
14,COCC(=O)Nc1c(I)c(C(=O)NCC(O)CO)c(I)c(C(=O)N(C)CC(O)CO)c1I (stereo unspecified),inactive
15,CC(=O)OCCCc1ccccc1,inactive
16,O=S1(=O)CCCC1,inactive

row,SMILES,Potency
1,CCCOC(=O)CCCCC(=O)OCCC,inactive
2,CC(CC(=O)O)CC(C)(C)C (stereo unspecified),inactive
3,c1ccc(CNc2ncnc3nc[nH]c23)cc1,inactive
4,O=C(O)C(=O)Nc1cccc(-c2nn[nH]n2)c1,inactive
5,CC(=O)OC(C)c1ccccc1 (stereo unspecified),inactive
6,CCOC(=O)C(=O)c1csc(NC=O)n1,inactive
7,O=P(O)(O)OCC(O)CO (stereo unspecified),inactive
8,CCCCCCCCCCCCCCCC(=O)NCCO,inactive
9,CC(C)(CO)[C@@H](O)C(=O)NCCCO,inactive
10,COc1cccc2sc(N)nc12,inactive
11,OC[C@@H](O)[C@H](O)[C@@H](O)[C@@H](O)CO,inactive
12,NS(=O)(=O)c1ccccc1OC(F)(F)F,inactive
13,O=C(CN1CCN(Cc2ccc3c(c2)OCO3)CC1)N1c2ccccc2Sc2ccccc21,inactive
14,C=CC(C)(O)CC/C=C(\C)CC (stereo unspecified),inactive
15,CCOC(=O)CC(CC(=O)OCC)(OC(C)=O)C(=O)OCC,inactive

# Reference: PubChem BioAssay (Tox21)
